# Assay outcomes deposited in PubChem BioAssay by National Center for Advancing Translational Sciences (NCATS).
# Mito fusion yeast: qHTS Assay for Small Molecule Inhibitors of Mitochondrial Division or Activators of Mitochondrial Fusion. S. cerevisiae fusion-defective mutant growth rescue, CellTiterGlo 48 h. Potency, µM (doses to about 46.1 µM), for inactives: top-dose growth rescue (activation), hits mostly activators. actives 0.23% (n = 320,000). AID 485298, 2010; also: % of control where 0% means no effect; nearly all actives have a fitted effect of over 45% in size
#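 Compounds are tested for their ability to restore growth of mitochondrial fusion-defective yeast strains at non-permissive 37C in YPEG medium over 48 hours. Viability is quantified by luciferase luminescence.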
# A549 tox: Nrf2 qHTS screen for inhibitors: counterscreen for cytotoxicity | A549 ARE-Fluc cells, CellTiter-Fluor viability, 18-24 h | Potency, µM (doses to about 46 µM), for inactives: at the top dose activity change, negative = cytotoxicity, hits mostly inhibitors | actives 0.16% (n = 390,000) | AID 504648, 2011; also: % is scaled to controls: 0 for no effect and ±100 for the full control effect
#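 A549 ARE-Fluc cells in 5% FBS OPTI-MEM, 5000 cells/well, rested 2 h then exposed to compounds in concentration-response for 18-24 h at 37 °C. Viability by CellTiter-Fluor fluorescence (Ex 405/Em 525) after 30 min; luciferase luminescence (BugLite, 15 min, RT) read afterwards.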
# TrxR1 substrate: qHTS Assay for Substrates of Mammalian Selenoprotein Thioredoxin Reductase 1 (TrxR1): qHTS; Potency, µM (titrated, usually from 114 µM), for inactives: at the highest dose activity change, negative = substrate turnover; actives 0.01% (n = 390,000); purified TrxR1 substrate turnover, NADPH consumption readout; Thioredoxin reductase 1, cytoplasmic (Rattus norvegicus), O89049; also: % is scaled to controls: 0 for no effect and ±100 for the full control effect; nearly all actives have a fitted effect of over 50% in size
# Target sequence (O89049 whole entry, looked up): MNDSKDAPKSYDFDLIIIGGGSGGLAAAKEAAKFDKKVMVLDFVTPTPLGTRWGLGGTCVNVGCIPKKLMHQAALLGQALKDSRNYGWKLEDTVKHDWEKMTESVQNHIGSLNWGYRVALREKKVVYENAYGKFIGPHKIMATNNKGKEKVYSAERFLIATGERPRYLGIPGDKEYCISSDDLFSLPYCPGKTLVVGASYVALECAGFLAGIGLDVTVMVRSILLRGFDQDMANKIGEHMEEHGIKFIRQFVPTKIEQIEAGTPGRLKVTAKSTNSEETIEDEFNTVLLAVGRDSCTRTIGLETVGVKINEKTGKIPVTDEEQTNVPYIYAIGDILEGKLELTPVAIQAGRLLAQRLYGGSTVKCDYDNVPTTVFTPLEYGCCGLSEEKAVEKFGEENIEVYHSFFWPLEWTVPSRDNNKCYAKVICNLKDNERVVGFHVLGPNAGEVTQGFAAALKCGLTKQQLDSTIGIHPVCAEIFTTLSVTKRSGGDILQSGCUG
#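 Rat TrxR1, dispensed at 90 nM, was prereduced with 400 uM NADPH (final) for 5 min at ~22 deg C, then incubated with compound 15 min before 400 uM selenite. A first-read NADPH fluorescence drop versus no-compound background flagged substrates.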
# Nrf2 inh: Nrf2 qHTS screen for inhibitors; actives 2.1% (n = 360,000); AID 504444, 2011; A549 ARE-Fluc reporter, luciferase luminescence, 18-24 h; Potency, µM (doses to about 46 µM), for the others: at the top dose activity change, negative = inhibition, usual class: inhibitors; also: % is scaled to controls: 0 for no effect and ±100 for the full control effect; nearly all actives have a fitted effect of over 60% in size
#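 Quantitative HTS in A549 cells stably bearing an antioxidant response element-firefly luciferase construct. Inhibition of Nrf2-driven transcription was scored by luminescence after 18-24 h of compound exposure at 37 °C.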
# mIDH1 inhibitor: qHTS for Inhibitors of mutant isocitrate dehydrogenase 1 (IDH1): qHTS. actives 0.093% (n = 390,000). Isocitrate dehydrogenase [NADP] cytoplasmic (Homo sapiens), O75874. IDH1-R132H enzyme, NADPH consumption, diaphorase/resazurin fluorescence. Potency, µM (top dose mostly 76.6 µM), for inactives: top-dose activity change, negative = inhibition, actives largely listed as inhibitors; also: % is scaled to controls: 0 for no effect and ±100 for the full control effect; nearly all actives have a fitted effect of over 65% in size
#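 IDH1-R132H (0.5 ug/mL dispensed) in pH 7.5 Tris buffer was preincubated 30 min with compound, then given a substrate mix of 0.016 mM NADPH and 2 mM alpha-KG for 80 min at room temperature; remaining NADPH was read by diaphorase/resazurin fluorescence.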
# rTrxR1 inhibitor: qHTS Assay for Inhibitors of Mammalian Selenoprotein Thioredoxin Reductase 1 (TrxR1): qHTS; Thioredoxin reductase 1, cytoplasmic (Rattus norvegicus), O89049; Potency, µM (doses to about 114 µM), without a hit: at the top dose activity change, negative = inhibition, hits mostly inhibitors; recombinant rTrxR1, NADPH fluorescence consumption, selenite substrate; AID 588453, 2011; actives 1% (n = 390,000); also: % is scaled to controls: 0 for no effect and ±100 for the full control effect; nearly all actives have a fitted effect of over 65% in size
#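 Rat TrxR1 (90 nM in the dispensed reagent) was pre-reduced with 400 uM NADPH for 5 min at room temperature, then incubated with compound for 15 min. After 400 uM selenite was added, NADPH fluorescence (Ex 340/Em 450 nm) was followed for 8 min.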
# The depositor's hits bear a star; u = inconclusive; x = no result shown; ! = not active in a repeat; [ ] = remark or other dose. Rows were chosen to be rich in hits. Some 3.1% of all compounds tested hit in one or more screens of this group. Calls follow the shape of the dose curve; as a rule, active = well fitted curve in the direction sought with a large enough effect; inconclusive = small, poorly fitted or top-dose-only effect, or another doubt; inactive = no such curve, though single readings can be large; an effect the other way counts as inactive or inconclusive. Potency is read from the fitted curve at half-maximal effect.
SMILES,Mito fusion yeast,A549 tox,TrxR1 substrate,Nrf2 inh,mIDH1 inhibitor,rTrxR1 inhibitor
C/C=C(\C)C(=O)OC1[C@H](OC(C)=O)C2(CO)C(CC1(C)C)C1=CCC3C4(C)CCC(O[C@@H]5O[C@H](C(=O)O)[C@@H](O[C@@H]6O[C@H](CO)[C@@H](O)[C@H](O)[C@H]6O)[C@H](O)[C@H]5O[C@H]5O[C@H](CO)[C@@H](O)[C@H](O)[C@H]5O)[C@](C)(CO)C4CCC3(C)[C@]1(C)C[C@H]2O (stereo partly drawn),x,u,-3%,18µM*,x,1%
CN(CCCc1cnc[nH]1)C(=S)NCCCN(Cc1ccc(Cl)cc1)c1ccc(Br)cn1,x,-7%,0%,-8%,x,17%
Cc1nc2c(c(C)c1CCC(=O)NCc1ccccc1)c(=O)n(C)c(=O)n2C,x,-2%,14%,-1%,27%,44%
CC(C)NS(=O)(=O)c1ccc2[nH]c3nc(SCC(=O)Nc4ccc(F)c(F)c4)nnc3c2c1,x,-5%,5%,3%,x,11%
O=C(/C=C/c1ccccc1)NC(NC(=S)Nc1ccc(Cl)cc1Cl)C(Cl)(Cl)Cl (stereo not drawn),-2%,u,-6%,21µM*,-4%,u
COc1ccc(CNc2ccc3cc(S(=O)(=O)N4CCCCC4)ccc3n2)cc1,x,-30%,11%[57.1 µM],u,3%,20%[57.1 µM]
CCOc1ccc(N(CC)C(=O)c2cc3c(s2)-c2ccc(Cl)cc2SC3)cc1,x,u,1%,16µM*,16%,16%
CCOC(=O)c1c(C)[nH]c(C)c1S(=O)(=O)N1CCCC(C(=O)NCc2cccc(OC)c2)C1 (stereo not drawn),x,16%,5%[57.1 µM],u,-13%,18%[57.1 µM]
O=C(CSCc1cccc(CSCC(=O)Nc2ccc3ccccc3c2)n1)Nc1ccc2ccccc2c1,3%,-22%,7%[57.1 µM],13µM*,0%,16%[57.1 µM]
Cc1cc2c(cc1C)N[C@]1(C[C@H]3CCC(=O)N4CC[C@@H](C1)[C@@H]34)C(=Nc1ccccc1C)N2,x,x,1%,x,x,-4%
Cc1nn(C)cc1CN(C)C(=O)c1nn2c(c1Br)NC(c1cccs1)CC2C(F)(F)F (stereo not drawn),-8%,-16%,13%,-27%,0%,35%
COc1cccc(NC(=O)CN(C)CC(=O)c2c(C)[nH]c3ccccc23)c1,2%,-1%,-2%,-11%,-18%,79µM*
Cc1ccc(Cn2c(/C=C/c3ccco3)nc3ccccc32)cc1,u,9%,-2%,u,3%,7%
CC(C)C[C@H](NC(=O)c1[nH]cnc1C(=O)N[C@@H](Cc1ccccc1)C(=O)OC(C)(C)C)C(=O)OC(C)(C)C,-49%,u,-23%,u,7%,-15%
O=C(Nc1cccc(-c2nc3ccccc3o2)c1)c1ccc(-c2ccc(Br)cc2)o1,x,-7%,35%,0%,-8%,11%
O=C(CC(Nc1ccccc1Cl)C(=O)OCC(=O)c1cccs1)c1ccccc1 (stereo not drawn),0%,-1%,14%,u,-1%,13µM*
COc1ccccc1Cc1nc2ccccc2nc1SCC(=O)N1CCN(c2ccccc2)CC1,x,-2%,5%[57.1 µM],x,4%,26%[57.1 µM]
Cc1cc2c(cc1S(=O)(=O)Nc1ccc(C(C)C)cc1)OCCN2C,9%,-1%,12%,13µM*,-8%,39%[11.4 µM]
COc1ccc(-c2csc(NC(=O)c3ccccc3NS(=O)(=O)c3ccc(C)cc3)n2)cc1,u,u,20%,16µM*,-5%,17%
O=S(=O)(c1ccc(C2CCCCC2)cc1)N1CCN(c2cc(Cl)ccc2Cl)CC1,x,2%,13%[11.4 µM],0%,3%,36%
COc1ccc(CCc2nnc(CCC(=O)N(C)Cc3ccnc4ccccc34)o2)cc1,1%,u,0%,21µM*,4%,6%
CCN(CC)S(=O)(=O)c1cc(-c2nnc(-c3ccc(Br)cc3)o2)ccc1Cl,0%,-22%,10%,21µM*,-2%,17%
Cc1cc(OCC(=O)Nc2ccc(N3CCN(C(=O)c4ccco4)CC3)cc2)cc(C)c1Cl,7%,-21%,10%,8.2µM*,4%,28%
CC(OC(=O)c1cccc(NS(C)(=O)=O)c1)C(=O)Nc1ccc2c(c1)OCO2 (stereo not drawn),3%,-6%,-12%,23µM*,5%,-14%
O=C(C#Cc1ccccc1)c1ccco1,-55%,u,-1%,21µM*,11%,0.25µM*
SMILES,Mito fusion yeast,A549 tox,TrxR1 substrate,Nrf2 inh,mIDH1 inhibitor,rTrxR1 inhibitor
O=C(O)c1ccccc1Nc1ccccc1,23µM*!,0%,0%[57.1 µM],8%,-5%,-3%[57.1 µM]
CCN(CC)S(=O)(=O)c1cc(-c2nnc(-c3ccc(Br)cc3)o2)ccc1Br,0%,6%,-12%,x,0%,13%[57.1 µM]
O=C(C1CCC1)N1CCc2cc(S(=O)(=O)Nc3ccc4c(c3)OCCO4)ccc21,2%,-14%,4%[57.1 µM],u,2%,15%[57.1 µM]
O=C(CC(c1ccccc1)c1ccco1)N1CCCCC1 (stereo not drawn),-5%,x,x,x,x,x
COc1cc2nc(N3CCCN(C)CC3)nc(OC3CCN(C)CC3)c2cc1OC,x,x,119%,x,x,-24%
Cc1cccc2c(C(O)c3cn(C)c4ccccc34)c[nH]c12 (stereo not drawn),x,x,-2%,x,x,-17%
S=c1ncc2n[nH]nc2[nH]1,x,x,-9%,x,x,-19%
COc1ccc(C(=S)NCS(=O)(=O)c2ccc(C)cc2)cc1,0%,7%,-3%,12%,4%,4µM*
